Results reported in PubChem BioAssay (Tox21).
Results filed as inconclusive are left out. Calls of active or inactive are those of the source. Unless noted, calls come from the whole dose curve.

Legend:
[1] = Nuclear factor erythroid 2-related factor 2/antioxidant responsive element (Nrf2/ARE) small molecule agonists: qHTS cell viability counter screen in human keratinocytes (AID 1919968; active = well fitted curve in the direction sought with a large enough effect in the repeat runs; an effect the other way counts as inactive or inconclusive; note: nearly all actives have a fitted effect of over 55% in size)
Summary of the method: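 Seed 1,500 KeratinoSens cells per well, then incubate 5 h at 37 C/5% CO2. Add compounds in DMSO and incubate 23 h. Add CellTiter-Fluor, wait 1 h and read fluorescence.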

[2] = Nuclear factor erythroid 2-related factor 2/antioxidant responsive element (Nrf2/ARE) small molecule agonists: luciferase reporter gene qHTS assay in human keratinocytes (AID 1919969); note: nearly all actives have a fitted effect of over 35% in size
[3] = target: Gonadotropin-releasing hormone receptor (Homo sapiens) (UniProt P30968); experiment: Human gonadotropin-releasing hormone receptor (GnRHR) small molecule agonists, calcium flux assay in GnRHR-HEK293 cells (AID 1920063); note: nearly all actives have a fitted effect of over 35% in size
Sequence of Gonadotropin-releasing hormone receptor (Homo sapiens) (P30968 whole entry, looked up): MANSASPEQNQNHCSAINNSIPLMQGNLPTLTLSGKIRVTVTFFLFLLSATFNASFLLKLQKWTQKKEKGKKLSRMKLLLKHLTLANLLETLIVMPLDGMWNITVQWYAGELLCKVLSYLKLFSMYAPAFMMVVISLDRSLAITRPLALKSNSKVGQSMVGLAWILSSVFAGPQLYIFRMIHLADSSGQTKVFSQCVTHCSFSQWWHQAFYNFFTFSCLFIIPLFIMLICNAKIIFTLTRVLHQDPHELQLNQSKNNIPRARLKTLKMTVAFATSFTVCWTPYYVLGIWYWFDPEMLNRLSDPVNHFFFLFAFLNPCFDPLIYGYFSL
Summary of the method: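 Cells: HEK293 stably expressing human GnRHR. Steps: overnight (18 h) culture, 1 h calcium dye loading at 37 C, compound addition, kinetic fluorescence read at 480/540 nm. Each compound tested at 15 concentrations in triplicate.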

[4] = target: KiSS-1 receptor (Homo sapiens) (UniProt Q969F8); experiment: Human kisspeptin (KISS1R) small molecule agonists, calcium flux assay in KISS1R-HEK293 cells (AID 1920064; active = well fitted curve in the direction sought with a large enough effect in the repeat runs; an effect the other way counts as inactive or inconclusive)
Sequence of KiSS-1 receptor (Homo sapiens) (Q969F8 whole entry, looked up): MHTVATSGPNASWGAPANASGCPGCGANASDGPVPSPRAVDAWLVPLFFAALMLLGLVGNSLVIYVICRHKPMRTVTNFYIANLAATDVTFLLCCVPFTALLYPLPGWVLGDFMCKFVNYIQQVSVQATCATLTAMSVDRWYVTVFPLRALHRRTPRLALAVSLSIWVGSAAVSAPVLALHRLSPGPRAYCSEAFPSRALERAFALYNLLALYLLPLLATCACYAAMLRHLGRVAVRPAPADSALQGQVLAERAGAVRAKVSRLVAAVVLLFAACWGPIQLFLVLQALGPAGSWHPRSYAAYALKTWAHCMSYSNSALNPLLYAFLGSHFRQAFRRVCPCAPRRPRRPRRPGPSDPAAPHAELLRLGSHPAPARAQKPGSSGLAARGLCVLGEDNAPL
Summary of the method: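 Cells plated and incubated 18 h; dye added, 1 h at 37 C; compounds in DMSO pinned in; signal read at 480/540 nm every second for 3 min. Each compound tested at 15 concentrations in triplicate.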

[5] = G protein-coupled receptor (GPCR) small molecule agonists, calcium flux assay: HEK293 wild type cell line counter screen (AID 1920065)
Summary of the method: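 Counter-screen of the Tox21 10K library for non-specific calcium release: dye-loaded cells received compounds in DMSO and were monitored by kinetic fluorescence (480/540 nm, 3 min). Fifteen concentrations, run in triplicate.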

[6] = p53 small molecule agonists, cell-based qHTS assay with human liver microsomes (AID 1963577);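 note: p53 response element beta-lactamase reporter cells with liver microsomes plus NADPH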
Summary of the method: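 p53RE-bla cells; 5 h settle, 37 C/5% CO2; cpd + HLM 0.5 mg/mL + NADPH 0.5 mg/mL (final); 16 h 37 C; LiveBLAzer 2 h RT dark; fluorescence readout.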

[7] = p53 small molecule agonists, cell-based qHTS assay with human liver microsomes: qHTS cell viability counter screen (AID 1963579); note: nearly all actives have a fitted effect of over 45% in size
Summary of the method: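 Luminescent CellTiter-Glo read-out, 30 min at room temperature, gauged cytotoxicity in p53RE-bla cells exposed 16 h at 37 C to DMSO-dissolved compounds with metabolic activation by human liver microsomes and NADPH, each 0.5 mg/mL final.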

[8] = p53 small molecule agonists, cell-based qHTS assay with rat liver microsomes: qHTS cell viability counter screen (AID 1963580); note: nearly all actives have a fitted effect of over 45% in size
Summary of the method: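 Viability is assessed in parallel with the p53 reporter read: HCT-116 p53RE-bla cells receive compounds plus rat microsomes and NADPH (0.5 mg/mL final apiece), incubate 16 h at 37 C, and then CellTiter-Glo luminescence is recorded.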

[9] = p53 small molecule agonists, cell-based qHTS assay: qHTS cell viability counter screen (AID 1963581); note: nearly all actives have a fitted effect of over 45% in size
Summary of the method: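 Cells: HCT-116 with p53 response element-driven beta-lactamase. Treatment: 16 h, 37 C, compounds in DMSO. Read: CellTiter-Glo luminescence after 30 min RT.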

[10] = p53 small molecule agonists, cell-based qHTS assay (AID 1963582; active = well fitted activation curve with a large enough effect in the signal ratio in the repeat runs, not every such curve was filed as active; the % refers to the signal ratio)
Summary of the method: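 Quantitative HTS in p53RE-bla cells: after a 5 h settling period, compounds delivered in DMSO were left on cells for 16 h at 37 C, and reporter induction was measured as fluorescence following 2 h substrate loading.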

[11] = target: 5-hydroxytryptamine receptor 2A (Homo sapiens) (UniProt P28223); experiment: 5-hydroxytryptamine receptor 2A (HTR2A) small molecule antagonists, cell-based qHTS assay (AID 1963586); note: nearly all actives have a fitted effect of over 45% in size
Sequence of 5-hydroxytryptamine receptor 2A (Homo sapiens) (P28223 whole entry, looked up): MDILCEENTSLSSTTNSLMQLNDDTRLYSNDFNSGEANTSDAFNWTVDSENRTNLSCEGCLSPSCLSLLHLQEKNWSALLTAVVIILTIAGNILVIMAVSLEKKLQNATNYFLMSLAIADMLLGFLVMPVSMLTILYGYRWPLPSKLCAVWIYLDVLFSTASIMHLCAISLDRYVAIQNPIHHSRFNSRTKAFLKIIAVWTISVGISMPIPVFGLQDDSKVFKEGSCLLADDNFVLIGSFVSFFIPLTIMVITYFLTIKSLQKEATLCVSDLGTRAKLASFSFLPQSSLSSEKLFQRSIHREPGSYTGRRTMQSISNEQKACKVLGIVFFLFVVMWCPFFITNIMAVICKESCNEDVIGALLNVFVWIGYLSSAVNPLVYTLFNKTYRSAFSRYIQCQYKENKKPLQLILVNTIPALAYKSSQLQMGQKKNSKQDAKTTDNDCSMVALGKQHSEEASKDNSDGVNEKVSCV
Summary of the method: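 Antagonist-mode intracellular calcium assay: DOI (4 nM) added after 5 min compound pre-incubation at room temperature to dye-loaded HTR2A-CHO cells. Fluorescence followed for 3 min, sampled every second.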

[12] = target: 5-hydroxytryptamine receptor 2A (Homo sapiens) (UniProt P28223); experiment: 5-hydroxytryptamine receptor 2A (HTR2A) small molecule agonists, cell-based qHTS assay (AID 1963587); note: nearly all actives have a fitted effect of over 30% in size
Summary of the method: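 CHO cells stably expressing human HTR2A, plated 18 h, loaded with calcium dye 1 h at 37 C. Agonist mode: compounds added and intracellular calcium fluorescence recorded kinetically for 2 min at 1 sec intervals.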

[13] = target: Muscarinic acetylcholine receptor M1 (Homo sapiens) (UniProt P11229); experiment: Cholinergic receptor muscarinic 1 (CHRM1) small molecule antagonists, cell-based qHTS assay (AID 1963588); note: nearly all actives have a fitted effect of over 40% in size
Sequence of Muscarinic acetylcholine receptor M1 (Homo sapiens) (P11229 whole entry, looked up): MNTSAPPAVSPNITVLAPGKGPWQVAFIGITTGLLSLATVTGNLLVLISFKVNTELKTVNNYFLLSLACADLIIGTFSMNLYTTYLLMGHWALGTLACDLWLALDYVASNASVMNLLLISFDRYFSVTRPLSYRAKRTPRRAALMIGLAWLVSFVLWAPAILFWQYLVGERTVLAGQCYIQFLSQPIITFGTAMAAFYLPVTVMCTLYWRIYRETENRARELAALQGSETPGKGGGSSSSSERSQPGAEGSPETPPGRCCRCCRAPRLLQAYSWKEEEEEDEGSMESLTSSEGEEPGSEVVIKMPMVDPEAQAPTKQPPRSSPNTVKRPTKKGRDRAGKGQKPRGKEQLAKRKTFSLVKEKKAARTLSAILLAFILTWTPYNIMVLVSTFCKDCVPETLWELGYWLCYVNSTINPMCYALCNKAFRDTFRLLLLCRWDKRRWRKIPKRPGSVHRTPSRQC
Summary of the method: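 CHRM1-CHO calcium-flux assay, antagonist mode. Cells were seeded 18 h, dye-loaded 1 h at 37 C and given compound for 5 min at RT, then acetylcholine was added at 50nM. FDSS fluorescence was read 3 min; 15 concentrations, three runs.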

[14] = target: Muscarinic acetylcholine receptor M1 (Homo sapiens) (UniProt P11229); experiment: Cholinergic receptor muscarinic 1 (CHRM1) small molecule agonists, cell-based qHTS assay (AID 1963589); note: nearly all actives have a fitted effect of over 35% in size
Summary of the method: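 Agonist-mode qHTS in CHO cells stably carrying human muscarinic M1. Intracellular calcium is tracked by fluorescence every second after compound transfer; each compound runs at 15 concentrations in three independent runs.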

[15] = cAMP Responsive Elements (CRE) small molecule agonists, cell-based qHTS assay (AID 1963590)
Summary of the method: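 Agonist mode qHTS in CRE-bla HEK 293T cells: compounds dosed from DMSO for 3 h at 37 C/5% CO2, followed by LiveBLAzer B/G FRET substrate for 2 h at room temperature.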

[16] = target: D(2) dopamine receptor (Homo sapiens) (UniProt P14416); experiment: Dopamine D2 receptor (DRD2) small molecule agonists, cell-based qHTS assay (AID 1963594); note: nearly all actives have a fitted effect of over 35% in size
Sequence of D(2) dopamine receptor (Homo sapiens) (P14416 whole entry, looked up): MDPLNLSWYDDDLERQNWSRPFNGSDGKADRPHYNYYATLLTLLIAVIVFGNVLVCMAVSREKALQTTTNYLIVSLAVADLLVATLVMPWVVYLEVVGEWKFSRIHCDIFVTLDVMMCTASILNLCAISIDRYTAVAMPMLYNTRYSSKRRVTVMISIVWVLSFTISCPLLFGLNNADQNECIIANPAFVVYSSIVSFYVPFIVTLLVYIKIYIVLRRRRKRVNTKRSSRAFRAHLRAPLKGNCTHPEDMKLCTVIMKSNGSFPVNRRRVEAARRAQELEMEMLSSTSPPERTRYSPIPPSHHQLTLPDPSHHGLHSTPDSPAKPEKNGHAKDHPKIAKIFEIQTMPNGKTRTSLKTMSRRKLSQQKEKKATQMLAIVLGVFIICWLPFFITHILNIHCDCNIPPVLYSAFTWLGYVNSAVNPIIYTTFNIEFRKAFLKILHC
Summary of the method: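 HEK293 cells stably expressing human DRD2, pre-treated with PDE inhibitor Ro20-1724 (0.1 mM final) and compound 10 min at room temperature, then stimulated with NKH477 (200nM […]) for 30 min. cAMP read by HTRF (665/620 nm).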

[17] = target: D(2) dopamine receptor (Homo sapiens) (UniProt P14416); experiment: Dopamine D2 receptor (DRD2) small molecule antagonists, cell-based qHTS assay (AID 1963595; active = well fitted inhibition curve with a large enough effect in the signal ratio in the repeat runs, with a control signal flat; the % refers to the signal ratio)
Summary of the method: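 HEK293 cells stably expressing DRD2 were preincubated with 0.1 mM Ro20-1724, then with compound for 10 min at room temperature. Cells were stimulated with 200 nM NKH477 plus 12 nM quinpirole for 30 min, and cAMP was read by HTRF.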

[18] = cAMP Responsive Elements (CRE) small molecule antagonists, cell-based qHTS assay (AID 1963591; active = well fitted inhibition curve with a large enough effect in the signal ratio in the repeat runs, not every such curve was filed as active; the % refers to the signal ratio)
Summary of the method: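 Antagonist mode: test compounds are co-incubated with the adenylyl cyclase activator NKH477 (0.25 uM final) on CRE-bla HEK293T cells for 3 h at 37 °C, followed by LiveBLAzer substrate loading.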

[19] = target: Beta-2 adrenergic receptor (Homo sapiens) (UniProt P07550); experiment: Adrenergic beta2 receptor (ADRB2) small molecule antagonists, cell-based qHTS assay (AID 1963592); note: series mostly up to about 92 µM; nearly all actives have a fitted effect of over 50% in size
Sequence of Beta-2 adrenergic receptor (Homo sapiens) (P07550 whole entry, looked up): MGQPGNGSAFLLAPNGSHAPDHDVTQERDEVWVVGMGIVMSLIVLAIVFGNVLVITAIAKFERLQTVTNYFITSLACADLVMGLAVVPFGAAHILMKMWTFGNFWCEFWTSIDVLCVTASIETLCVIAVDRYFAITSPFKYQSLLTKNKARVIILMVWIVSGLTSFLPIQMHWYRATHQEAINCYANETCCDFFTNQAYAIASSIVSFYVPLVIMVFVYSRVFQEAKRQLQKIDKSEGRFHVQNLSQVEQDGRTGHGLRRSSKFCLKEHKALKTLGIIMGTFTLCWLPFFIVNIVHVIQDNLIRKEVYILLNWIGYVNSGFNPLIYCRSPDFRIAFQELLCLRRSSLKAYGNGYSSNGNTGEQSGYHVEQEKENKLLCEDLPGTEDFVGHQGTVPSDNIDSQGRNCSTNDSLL
Summary of the method: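 Cells (CHO, stable ADRB2 overexpression) incubated 18-20hr at 37C; compounds added from DMSO; agonist mix (1nM isoproterenol, 100uM IBMX, 25uM Ro-20-1724) added; 0.5hr RT; d2-cAMP and anti-cAMP-cryptate added; 1hr RT; 665/615 nm read.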

[20] = target: Beta-2 adrenergic receptor (Homo sapiens) (UniProt P07550); experiment: Adrenergic beta2 receptor (ADRB2) small molecule agonists, cell-based qHTS assay (AID 1963593);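 note: CHO cells stably overexpressing human ADRB2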
Summary of the method: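 CHO cells stably over-expressing ADRB2 were plated overnight at 37C, then dosed with compounds plus a stimulation mix containing 100uM IBMX and 25uM Ro-20-1724 for 0.5hr at room temperature. cAMP was measured by HTRF competition, 1hr.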

Measured: Potency

FC(F)(F)c1ccccc1
not listed: [18] | [19] | [20]
inactive: all other assays above

CCCCCCCCSCCO
inactive: all assays above

COC(OC)OC
not listed: [14] | [20]
inactive: all other assays above

CS(=O)(=O)O
inactive: all assays above

OCCOc1ccc(OCCO)cc1
not listed: [20]
inactive: all other assays above

O=S(=O)(O)c1ccccc1O
inactive: all assays above
